Compound activity (PubChem BioAssay)
Compounds with a hit are over-represented: about 10% of the library has one in this group of screens.
Gal4-VP16 FLuc: Gal4-VP16 reporter inhibition counter-screen. Drosophila S2 Gal4-VP16 UAS-luciferase, luminescence, 20 h. Potency, µM (highest dose often 53.6 µM), inactives show top-dose activity, negative = inhibition, most hits filed as inhibitors. 310,000 tested, 3.5% active;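 note: Gal4-VP16 expression switched on by copper sulfate through the metallothionein promoter; % is set by controls: 0 for no effect and ±100 for the full control effect; nearly all actives have a fitted effect of over 50% in size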
KB-V1 MDR tox: kills drug-selected multidrug resistant KB-V1 cells. KB-V1 MDR cells viability, CellTiter-Glo, 72 h. Potency, µM (titrated, usually from 46.1 µM), hits mostly cytotoxic. 400,000 tested, 3.4% active. AID 1347076; note: % is set by controls: 0 for no effect and ±100 for the full control effect; nearly all actives have a fitted effect of over 60% in size
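KB-V1, DMEM (no phenol red) + 10% FBS; cpd pin-transferred, titration series; 72 h, 37 degrees C; CellTiter-Glo, luminescence. Data normalized, curve-fit.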
SW480 rerep: induces DNA re-replication in SW480 colon adenocarcinoma cells. 340,000 tested, 1.8% active. Potency, µM (top dose mostly 46.1 µM), for the others: at the top dose re-replication activation, usual class: activators. SW480 DNA re-replication, Hoechst DNA content imaging, 48 h; note: % of control where 0% means no effect; nearly all actives have a fitted effect of over 55% in size
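Treated cells incubate 48 hr (37 C, 5% CO2), are stained 40 min with Hoechst, and nuclear fluorescence is enumerated; a rise in nuclei with high DNA signal marks re-replication.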
RORg inh: inhibitors of mouse ROR gamma transcriptional activity. P51450. Drosophila S2 Gal4-RORgamma UAS-luciferase reporter, 20 h. Potency, µM (series often up to 53.6 µM), inactives show at the highest dose activity change, negative = inhibition, hits mostly inhibitors. 310,000 tested, 5.4% active. AID 2551; note: % is set by controls: 0 for no effect and ±100 for the full control effect; nearly all actives have a fitted effect of over 60% in size
Target sequence (P51450 whole entry, looked up, the tested form may be a part): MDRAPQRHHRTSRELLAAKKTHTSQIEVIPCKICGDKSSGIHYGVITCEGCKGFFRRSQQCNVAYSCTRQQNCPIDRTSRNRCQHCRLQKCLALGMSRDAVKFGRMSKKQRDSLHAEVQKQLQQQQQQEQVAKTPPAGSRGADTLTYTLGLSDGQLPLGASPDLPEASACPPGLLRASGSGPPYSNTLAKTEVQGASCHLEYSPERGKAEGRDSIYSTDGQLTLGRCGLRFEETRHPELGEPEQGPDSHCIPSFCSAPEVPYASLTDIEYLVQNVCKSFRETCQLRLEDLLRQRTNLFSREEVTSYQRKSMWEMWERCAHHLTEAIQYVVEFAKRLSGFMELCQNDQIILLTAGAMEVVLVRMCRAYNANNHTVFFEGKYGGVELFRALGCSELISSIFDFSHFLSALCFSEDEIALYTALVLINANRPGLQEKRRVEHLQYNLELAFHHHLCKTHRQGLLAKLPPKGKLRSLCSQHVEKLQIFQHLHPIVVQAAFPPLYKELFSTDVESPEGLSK
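ROR gamma transcriptional activity was tracked as Gal4-UAS luciferase output in stably transfected Drosophila Schneider cells, with compound added 1 hr before 700 uM copper sulfate induction and a 20 hr ambient-temperature incubation.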
KB-3-1 tox: KB-3-1 parental cell cytotoxicity | KB-3-1 viability, CellTiter-Glo ATP luminescence, 72 h | Potency, µM (series often up to 46.1 µM), hits mostly cytotoxic | 400,000 tested, 1.4% active | AID 1347075; note: % is set by controls: 0 for no effect and ±100 for the full control effect; nearly all actives have a fitted effect of over 60% in size
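Screening of KB-3-1 cells (DMEM, 10% FBS, phenol-red free) ran from lowest to highest compound concentration; after 72 h at 37 °C viability was read luminescently and curves fitted.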
MCF10A rerep: inducers of DNA re-replication in MCF 10A breast cells; MCF 10A DNA re-replication, Hoechst nuclear intensity, 48 h; Potency, µM (series often up to 46.1 µM), for inactives: at the top dose activity, positive = re-replication, most hits filed as activators; 350,000 tested, 2.9% active; note: % of control where 0% means no effect; nearly all actives have a fitted effect of over 50% in size
* marks the source's active call; other numbers are inactive results; i = inactive; ? = inconclusive; / = no result shown; [ ] = remark or other dose. Calls come from the whole dose curve; as a rule, active = well fitted curve in the direction sought with a large enough effect; inconclusive = small, poorly fitted or top-dose-only effect, or another doubt; inactive = no such curve, though single readings can be large; an effect the other way counts as inactive or inconclusive. Potency is the fitted concentration of half-maximal effect.

SMILES	Gal4-VP16 FLuc	KB-V1 MDR tox	SW480 rerep	RORg inh	KB-3-1 tox	MCF10A rerep
NS(=O)(=O)c1ccc(NC(=S)NC(=O)c2ccc3c(c2)OCO3)cc1	?	i	-8%	?	i	-6%
CN(C)CC[C@@](O)(c1ccccc1)c1ccccc1Cl	-9%	/	-3%	9%	/	-1%
C=C1C(n2cnc3c(=O)[nH]c(N)nc32)C[C@H](O)[C@H]1CO (stereo partly specified)	-4%	/	-8%	-30%	/	1%
C#CCOCC1CN(C)C(=O)O1 (stereo unspecified)	/	i	/	/	i	/
COc1ccc(C2=NOC(C(=O)Nc3ccc(C(C)=O)cc3)C2)cc1OC (stereo unspecified)	-25%	15µM*	-8%	30%	i	17%
Cc1cccc(-c2[nH]c(C(C)(C)C)nc2-c2ccc3c(c2)OCO3)n1	7.1µM*	/	/	1.8µM*	/	/
O=C(NCCc1ccccc1)C1CCC(=O)N(Cc2ccc(Cl)cc2)C1 (stereo unspecified)	1%	?	-6%	10%	i	8%
O=C(N/N=C/c1ccccn1)c1ccc(NC(=O)c2cccc([N+](=O)[O-])c2)cc1	-7%	i	-3%	-13%	?	?
CCC12CN(C(=O)c3ccc(C)cc3)CC(CC)(CN(C(=O)c3ccc(C)cc3)C1)C2=O	6%	5.2µM*	?	3%	i	2%
CC1=CC(=O)C=C(C)C1=NOC(=O)c1cccc([N+](=O)[O-])c1	?	?	7%	11µM*	i	?
O=C(c1ccc(S(=O)(=O)N2CCOCC2)cc1)N1CCN(c2ccc(F)cc2)CC1	0%	i	-4%	?	i	0%
Cc1cc(OCC(=O)N[C@@H](Cc2ccccc2)c2nc3ccccc3[nH]2)ccc1Cl	?	i	-1%	20µM*	i	?
c1ccc(Cn2sc(=Nc3ccccc3)nc2-c2ccccc2)cc1	/	i	/	/	?	/
CS(=O)(=O)N(CC(O)Cn1c2ccccc2c2ccccc21)c1ccccc1 (stereo unspecified)	5%	i	0%	?	?	21%
COCCNC(=O)CSc1nc2cc(OC)c(OC)cc2c(=O)n1Cc1ccc(OC)cc1	4%	2.6µM*	7%	9%	i	14%
CCOc1ccc(CNC(=O)c2c(C)nn(-c3ccc(F)cc3)c2-n2cccc2)cc1	/	13µM*	/	/	?	/
c1nc(N2CCC(N3CCCC3)CC2)c2cc(-c3ccc4c(c3)OCO4)ccc2n1	/	i	/	/	i	/
O=C(N/N=C/c1ccc(F)cc1)c1cc(-c2ccco2)nc2ccccc12	0%	?	?	27%	?	13µM*
CC(=NNC(=S)N1CCCCCC1)c1cccc2cccnc12	/	3.7µM*	?	/	?	6.5µM*
COc1ccc2cc(/C(C)=N/NC(=S)Nc3cc(S(=O)(=O)N4CCOCC4)ccc3N3CCOCC3)ccc2c1	8%[10 µM]	/	/	6.3µM*	/	/
COc1ccc(C(=O)Oc2cc(/C=N/NC(N)=S)ccc2OC)cc1	22µM*	i	-1%	11µM*	i	0%
Cc1ccc(Cl)cc1N1CCN(C(=O)COCc2cc(-c3ccc4c(c3)OCO4)on2)CC1	/	i	/	/	i	/
CCc1ccc(CN(C(=O)c2cc3ccccc3oc2=O)C2CCS(=O)(=O)C2)cc1 (stereo unspecified)	-15%	i	-1%	2%	i	4%
Cc1cc(C)c(OCCCn2ccnc2)c(C)c1	?	i	-22%	13µM*	i	15%
CCOC(=O)c1cc(-c2ccc(OC)cc2)n(CCC(=O)Nc2ccccc2OC)c1C	/	i	/	/	i	/
SMILES	Gal4-VP16 FLuc	KB-V1 MDR tox	SW480 rerep	RORg inh	KB-3-1 tox	MCF10A rerep
COc1cc(SC)ccc1C(=O)Nc1ccc(OCC(=O)N2CCOCC2)cc1	11µM*	?	-5%	10µM*	i	-5%
C=C(C)CNC(=S)N/N=C/c1ccc([N+](=O)[O-])cc1	4.5µM*	i	-14%	1.1µM*	i	?
O=[N+]([O-])CC(c1ccccc1)c1c[nH]c2ccccc12 (stereo unspecified)	/	?	169%	/	16µM*	15µM*
Cn1c(NCc2ccco2)nc2c1c(=O)n(Cc1ccc(Cl)cc1)c(=O)n2C	?	?	1%	10%	?	?
CCOC(=O)C1=C(c2ccc(O)cc2)NC(=O)NC1C (stereo unspecified)	/	i	-42%	/	i	?
CCOC(=O)c1cc(C(C)(C)C)oc1CNC(=O)c1c(C)oc2c1CCCC2	-18%	i	20%	94%	i	21µM*
CCc1nc(Nc2cccc(OC)c2)c2oc3ccccc3c2n1	-1%	i	5%	9%	i	-15%
CCc1nnc(NC(=O)C2c3ccccc3Oc3ccccc32)s1	?	i	?	11µM*	i	?
CN(C)c1ncc2nc(CCc3ccccc3)c(=O)n(Cc3ccc(F)cc3)c2n1	2%	/	/	-12%	/	/
O=c1c2sccc2n(Cc2cccc(F)c2)c(=O)n1-c1ccc(F)cc1	-5%	8.2µM*	4%	36%	i	?
CN(C)c1ccc(C=Cc2cnccn2)cc1	/	i	?	/	i	18µM*
Cc1ccc(S(=O)(=O)N[C@@H](Cc2ccccc2)C(=O)CCl)cc1	16µM*	?	?	?	?	2.3µM*
COc1cccc(C(=O)Nc2ccc(F)cc2F)c1	-2%	i	-10%	6%	i	4%
COc1ccc2[nH]c(=O)c(CNc3cccc(C)c3)cc2c1	5%	5.8µM*	1%	-40%	?	9%
N#Cc1ccc(CN2CC3(CCN(C(=O)c4cccc(F)c4)CC3)C2)cc1	9%	/	/	-5%	/	/
COC(=O)Cc1ccc2sc(-c3ccccc3)nc2c1	16µM*	?	-14%	?	i	14%
Cc1ccc2nc(-c3ccc(NC(=O)CCN4C(=O)c5ccccc5C4=O)cc3)sc2c1	7.1µM*	i	-1%	5µM*	i	18%
Cc1cc(C(=O)CN2C(=O)NC3(CCCCC3C)C2=O)c(C)n1Cc1cccs1 (stereo unspecified)	19%	23µM*	1%	?	i	15%
Cc1nc2cc(C(=O)N3c4ccccc4CC3C)ccc2s1 (stereo unspecified)	6%	?	?	-1%	21µM*	-4%
COc1ccc(C2CC(c3cccs3)=NN2C(=S)Nc2ccccc2)cc1OC (stereo unspecified)	2%	i	-1%	19%	i	5%
C[C@@H]1[C@H](c2ccccc2)OCCS(=O)(=O)N1Cc1ccc(F)cc1	/	?	/	/	i	/
Cc1nc(-c2ccccc2)c(-c2ccncc2)o1	-3%	/	/	6%	/	/
